What was measured:
[1] = tested on: Botulinum neurotoxin type F light chain protease (Clostridium botulinum); test: Clostridium botulinum type F light chain protease inhibitors, microsphere substrate cleavage, validation (AID 588459); settings: multiplex microsphere protease substrate cleavage assay, flow cytometry; at 10 µM; stronger effect = higher value
[2] = molecular target: Botulinum neurotoxin type A (Clostridium botulinum) (UniProt P0DPI0); test: BoNT/A light chain protease inhibitors, biochemical, multiplex microsphere flow cytometry, validation set (AID 588460); settings: at 10 µM, stronger effect = higher value
Botulinum neurotoxin type A (Clostridium botulinum), sequence (P0DPI0 whole entry, looked up): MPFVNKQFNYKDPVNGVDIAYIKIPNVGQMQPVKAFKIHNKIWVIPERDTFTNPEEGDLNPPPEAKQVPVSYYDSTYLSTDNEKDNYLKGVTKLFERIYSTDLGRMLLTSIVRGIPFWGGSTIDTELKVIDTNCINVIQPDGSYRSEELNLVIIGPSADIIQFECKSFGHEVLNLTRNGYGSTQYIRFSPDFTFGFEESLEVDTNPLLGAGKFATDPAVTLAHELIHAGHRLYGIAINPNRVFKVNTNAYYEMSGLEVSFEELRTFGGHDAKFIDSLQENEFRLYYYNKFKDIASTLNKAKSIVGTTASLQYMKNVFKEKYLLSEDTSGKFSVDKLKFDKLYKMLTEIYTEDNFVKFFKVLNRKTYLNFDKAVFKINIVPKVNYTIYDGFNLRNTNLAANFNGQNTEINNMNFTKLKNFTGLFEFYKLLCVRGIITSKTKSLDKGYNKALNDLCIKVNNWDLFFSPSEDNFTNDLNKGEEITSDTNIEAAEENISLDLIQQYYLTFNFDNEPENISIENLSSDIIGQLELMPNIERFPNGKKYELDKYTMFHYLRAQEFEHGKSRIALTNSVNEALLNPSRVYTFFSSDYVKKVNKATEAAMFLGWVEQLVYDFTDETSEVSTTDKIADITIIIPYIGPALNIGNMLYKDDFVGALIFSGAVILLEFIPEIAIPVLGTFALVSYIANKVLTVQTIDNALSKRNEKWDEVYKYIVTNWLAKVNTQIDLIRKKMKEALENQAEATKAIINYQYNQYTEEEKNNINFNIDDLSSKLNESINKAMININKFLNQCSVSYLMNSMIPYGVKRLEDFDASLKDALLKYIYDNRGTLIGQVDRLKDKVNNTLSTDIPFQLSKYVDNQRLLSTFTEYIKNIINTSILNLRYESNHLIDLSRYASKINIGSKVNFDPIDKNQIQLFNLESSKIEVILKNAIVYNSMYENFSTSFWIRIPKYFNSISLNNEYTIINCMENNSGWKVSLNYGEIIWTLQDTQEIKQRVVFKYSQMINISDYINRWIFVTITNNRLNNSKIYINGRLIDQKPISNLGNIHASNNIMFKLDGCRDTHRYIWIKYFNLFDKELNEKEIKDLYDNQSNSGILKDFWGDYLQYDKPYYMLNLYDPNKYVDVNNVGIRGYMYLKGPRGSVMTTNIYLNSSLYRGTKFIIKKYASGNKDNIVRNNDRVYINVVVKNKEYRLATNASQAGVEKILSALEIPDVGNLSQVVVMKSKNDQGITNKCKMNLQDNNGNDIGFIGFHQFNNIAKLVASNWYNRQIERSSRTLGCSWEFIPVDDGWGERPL

[3] = molecular target: Lethal factor (Bacillus anthracis) (UniProt P15917); test: Bacillus anthracis lethal factor inhibition, microsphere flow cytometry protease assay, validation at 10 µM (AID 588461); settings: multiplex microsphere protease cleavage assay, stronger effect = higher value
Lethal factor (Bacillus anthracis), sequence (P15917 whole entry, looked up): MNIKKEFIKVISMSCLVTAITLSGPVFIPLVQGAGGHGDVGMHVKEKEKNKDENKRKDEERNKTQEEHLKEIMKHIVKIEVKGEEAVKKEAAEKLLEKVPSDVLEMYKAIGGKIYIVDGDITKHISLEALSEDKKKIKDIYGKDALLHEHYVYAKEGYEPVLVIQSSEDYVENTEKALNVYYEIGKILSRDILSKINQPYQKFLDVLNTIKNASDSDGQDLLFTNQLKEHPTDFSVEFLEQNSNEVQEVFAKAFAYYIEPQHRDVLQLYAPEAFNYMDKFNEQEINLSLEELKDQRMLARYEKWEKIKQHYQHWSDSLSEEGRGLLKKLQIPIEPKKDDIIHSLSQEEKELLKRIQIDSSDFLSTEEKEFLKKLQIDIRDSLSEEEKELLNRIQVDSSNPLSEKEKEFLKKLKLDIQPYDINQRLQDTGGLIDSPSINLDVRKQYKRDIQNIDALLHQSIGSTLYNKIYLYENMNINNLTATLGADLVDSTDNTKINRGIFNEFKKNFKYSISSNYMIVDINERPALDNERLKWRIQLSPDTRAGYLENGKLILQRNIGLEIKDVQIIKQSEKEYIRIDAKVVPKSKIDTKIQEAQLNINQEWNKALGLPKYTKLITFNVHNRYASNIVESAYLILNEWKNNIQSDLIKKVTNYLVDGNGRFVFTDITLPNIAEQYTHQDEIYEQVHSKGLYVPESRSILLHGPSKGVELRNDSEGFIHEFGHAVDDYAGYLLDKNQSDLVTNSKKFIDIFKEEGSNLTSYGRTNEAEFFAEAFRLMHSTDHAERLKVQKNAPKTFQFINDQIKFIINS

Measured: inhibition

OC[C@H]1O[C@@H](n2cnc3c(NC4CCCC4)ncnc32)[C@H](O)[C@@H]1O
inactive: [1] -1.4% | [2] 0.2% | [3] -6.9%

C/C=C(/C(=C/C)c1ccc(O)cc1)c1ccc(O)cc1
inactive: [1] -1.2% | [2] -0.3% | [3] 3.5%

C=CCC1(Cl)C(=O)C(Cl)=C(N2CCOCC2)C1(OC)OC (stereo not drawn)
inactive: [1] -1.2% | [2] -1.2% | [3] 0%

COc1cc(C2CC(=O)NC3=C2C(=O)CC(C)(C)C3)ccc1O (stereo not drawn)
inactive: [1] -1.7% | [2] 0.3% | [3] 0%

COc1ccc(C(=O)CCN2CCc3cc(OC)c(OC)cc3C2)cc1
inactive: [1] -2.2% | [2] -0.3% | [3] -2.9%

CCCNC(=O)NS(=O)(=O)c1ccc(Cl)cc1
inactive: [1] 5.6% | [2] -0.4% | [3] -1%

Cn1c(=O)c2c(nc(SCCN3CCCCC3)n2C)n(C)c1=O
inactive: [1] -1.4% | [2] 0.2% | [3] -4.6%

O=C(COc1ccccc1)Nc1ccc2c(c1)C(=O)N(CC1CCCO1)C2=O (stereo not drawn)
inactive: [1] -0.5% | [2] -0.9% | [3] 4.5%

Cc1ccccc1C(OCCN(C)C)c1ccccc1 (stereo not drawn)
inactive: [1] 1.2% | [2] 0.7% | [3] 2.5%

Cc1ncc(C(=O)O)c(C(=O)O)c1N
inactive: [1] 0.4% | [2] -0.1% | [3] 2.4%

COc1cc(C2Nc3ccccc3NC3=C2C(=O)CC(c2ccc(OC)c(OC)c2)C3)ccc1O (stereo not drawn)
inactive: [1] -5.5% | [2] -0.9% | [3] 0%

Reference: PubChem BioAssay
